Active and inactive are the calls of the source. How the calls were made is not given here.
Molecular target: fMet-Leu-Phe receptor (Homo sapiens) (UniProt P21462)
Test: human FPR1 ligand displacement single-point test – cell-based, single concentration, selectivity assay for FPRL1 ligand SAR project, SAR follow-up (AID 763)
Details: FPR1-expressing cells, fluorescent ligand binding inhibition, hits give high values; at 5.4 µM unless noted

fMet-Leu-Phe receptor (Homo sapiens), sequence (P21462 whole entry, looked up): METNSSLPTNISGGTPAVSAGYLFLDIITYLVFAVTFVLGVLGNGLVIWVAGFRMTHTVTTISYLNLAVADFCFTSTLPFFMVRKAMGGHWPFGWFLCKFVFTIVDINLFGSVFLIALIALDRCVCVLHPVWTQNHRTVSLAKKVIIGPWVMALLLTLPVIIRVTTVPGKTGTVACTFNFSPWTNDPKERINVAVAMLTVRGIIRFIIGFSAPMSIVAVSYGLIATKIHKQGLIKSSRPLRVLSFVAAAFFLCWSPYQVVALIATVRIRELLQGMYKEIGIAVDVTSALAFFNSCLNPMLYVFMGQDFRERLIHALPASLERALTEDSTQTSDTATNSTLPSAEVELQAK

inhibition, inactive:
COc1ccc(-c2cn3cccnc3n2)cc1NC(=O)CCC1CCCCC1 -4.2% [at 5.9 µM]
CCOC(=O)N1CCN(c2nc(-c3ccc(F)cc3)cc(C(F)(F)F)n2)CC1 0.3% [at 5.6 µM]
Cc1nc2c3c(-c4ccccc4)nc(N4CCN(C)CC4)nc3nn2c(C)c1CCC(=O)O 0% [at 5 µM]
CCCCOc1ccc(C(=O)Nc2cc(-c3cn4cccnc4n3)ccc2OC)cc1 2.6% [at 5.3 µM]
FC(F)(F)c1cc(-c2cccs2)nc(N2CCN(C(c3ccccc3)c3ccccc3)CC2)n1 -2.4% [at 4.6 µM]
CC(C)(C)OC(=O)N1CCN(c2nc(-c3ccccc3Cl)c3cc(Br)ccc3n2)CC1 8.5% [at 4.4 µM]
CCOC(=O)N1CCN(c2nc(-c3ccccc3OC)cc(C(F)(F)F)n2)CC1 1%
Fc1ccc(-c2cc(C(F)(F)F)nc(N3CCN(Cc4ccccc4)CC3)n2)cc1 0% [at 5.3 µM]
FC(F)(F)c1cc(-c2ccccc2)nc(N2CCN(c3cccc(Cl)c3)CC2)n1 -2.5% [at 5.3 µM]
CCCC(CCC)C(=O)Nc1cc(-c2cn3cccnc3n2)ccc1OC -2% [at 6.1 µM]
Clc1ccccc1-c1nc(N2CCN(c3ccccc3)CC2)nc2ccc(Br)cc12 1.5% [at 4.6 µM]
Cc1ccccc1N1CCN(c2nc(-c3ccccc3)c3cc(Br)ccc3n2)CC1 3.5% [at 4.8 µM]

Source: PubChem BioAssay AID763 (NMMLSC, 2007)
